{"source": "the supplement of paper PMC13380429"}
{"tested_on": "Vero E6 infected with SARS-CoV-2", "experiment": "morphology score (similarity to uninfected cells); higher = more like uninfected cells", "details": "24 h"}
{"smiles": "c1ccc(-c2n[nH]cc2-c2ccnc3ccccc23)nc1", "note": "(10 µM)", "morphology score": -0.0555}
{"smiles": "CC[C@H](c1ccc(O)cc1)[C@@H](CC)c1ccc(O)cc1", "note": "[hexestrol] (10 µM)", "morphology score": 0.143}
{"smiles": "CC(=O)Nc1cccc2c1c(Sc1ccc(Cl)cc1)c(C)n2CC(=O)O", "note": "(10 µM)", "morphology score": 0.187}
{"smiles": "Cc1cc(-n2c(=O)[nH]c(=O)n(C)c2=O)ccc1Oc1ccc(SC(F)(F)F)cc1", "note": "[toltrazuril] (10 µM)", "morphology score": 0.184}
{"smiles": "CN(CCOc1ccc(NS(C)(=O)=O)cc1)CCc1ccc(NS(C)(=O)=O)cc1", "note": "[dofetilide] (10 µM)", "morphology score": 0.059}
{"smiles": "NC[C@@H]1CC[C@@H](N)[C@@H](O[C@H]2[C@H](O)[C@@H](O[C@H]3O[C@H](CO)[C@@H](O)[C@H](N)[C@H]3O)[C@H](N)C[C@@H]2N)O1", "note": "[dibekacin] (10 µM)", "morphology score": 0.0218}
{"smiles": "O=C(O)c1nn(Cc2ccc(Cl)cc2Cl)c2ccccc12", "note": "[lonidamine] (10 µM)", "morphology score": 0.0313}
{"smiles": "O=C(/C=C/c1ccc(O)c(O)c1)O[C@@H]1C[C@](O)(C(=O)O)C[C@@H](O)[C@H]1O", "note": "[chlorogenic-acid] (10 µM)", "morphology score": 0.0432}
{"smiles": "CC(=O)[C@H]1CC[C@H]2[C@@H]3CC[C@H]4C[C@](C)(O)CC[C@]4(C)[C@H]3CC[C@]12C", "note": "[ganaxolone] (10 µM)", "morphology score": -0.0442}
{"smiles": "O=C(/C=C/c1ccc(O)c(O)c1)c1ccc(O)cc1O", "note": "[butein] (10 µM)", "morphology score": 0.256}
{"smiles": "FC(F)c1nc2ccccc2n1-c1nc(N2CCOCC2)nc(N2CCOCC2)n1", "note": "(10 µM)", "morphology score": -0.0463}
{"smiles": "C[C@@H]1CCN(C(=O)CC#N)C[C@@H]1N(C)c1ncnc2[nH]ccc12", "note": "(10 µM)", "morphology score": 0.281}
{"smiles": "COc1ccc(Cn2ccc3ccc(C(=O)NO)cc32)cc1", "note": "(0.833333 µM)", "morphology score": 0.108}
{"smiles": "COc1ccc(Nc2nccc(NCCO)n2)cc1", "note": "[cardiogenol-C] (10 µM)", "morphology score": 0.0849}
{"smiles": "O=C1[C@H](CC[C@H](O)c2ccc(F)cc2)[C@@H](c2ccc(O)cc2)N1c1ccc(F)cc1", "note": "[ezetimibe] (10 µM)", "morphology score": 0.142}
{"smiles": "CNCCN(C)Cc1c[nH]nc1-c1ccc(O[C@H]2C[C@H](OCCC3CCOCC3)C2)cc1", "note": "(10 µM)", "morphology score": -0.0509}
{"smiles": "CCC(=O)O[C@@](Cc1ccccc1)(c1ccccc1)[C@@H](C)CN(C)C", "note": "[levopropoxyphene] (10 µM)", "morphology score": -0.0577}
{"smiles": "CO/N=C(\\C(=O)N[C@@H]1C(=O)N2C(C(=O)O)=C(COC(N)=O)CS[C@H]12)c1ccco1", "note": "(10 µM)", "morphology score": 0.0841}
{"smiles": "NC(=O)c1ccc[n+]([C@@H]2O[C@H](COP(=O)([O-])OP(=O)(O)OC[C@H]3O[C@@H](n4cnc5c(N)ncnc54)[C@H](O)[C@@H]3O)[C@@H](O)[C@H]2O)c1", "note": "[nadide] (10 µM)", "morphology score": -0.0496}
{"smiles": "O=Nc1c(O)[nH]c2c(Cl)c(Cl)ccc12", "note": "(10 µM)", "morphology score": 0.117}
{"smiles": "C[C@H](NC(=O)C(C)(C)Oc1ccc(C(F)(F)F)cn1)[C@@H](Cc1ccc(Cl)cc1)c1cccc(C#N)c1", "note": "[taranabant] (10 µM)", "morphology score": 0.1}
{"smiles": "COc1cc2c(cc1OC)CN(CCc1ccc(NC(=O)c3cccc4c(=O)c5cccc(OC)c5[nH]c34)cc1)CC2", "note": "[elacridar] (10 µM)", "morphology score": 0.0355}
{"smiles": "CN1C(C(=O)Nc2ccccn2)=C(O)c2sc(Cl)cc2S1(=O)=O", "note": "[lornoxicam] (10 µM)", "morphology score": 0.00915}
{"smiles": "Cc1cc(-c2nc(C(=O)Nc3cn(C4CCOCC4)nc3C(N)=O)co2)ccn1", "note": "(10 µM)", "morphology score": -0.166}
{"smiles": "Cc1oc2nc3c(c(NC(=O)CN4CCCC4=O)c2c1C)CCCC3", "note": "(10 µM)", "morphology score": 0.0552}
{"smiles": "CC=C1C(=O)C[C@H]2[C@@H]3CCC4=CC(=O)CC[C@]4(C)[C@H]3CC[C@]12C", "note": "(10 µM)", "morphology score": 0.0492}
{"smiles": "CO[C@@H](C)Cn1c(=O)n(C)c2cnc3ccc(-c4cncc(C(C)(C)O)c4)cc3c21", "note": "(10 µM)", "morphology score": -0.000833}
{"smiles": "c1ccc(CCCCN2CCC(c3ccccc3)CC2)cc1", "note": "(10 µM)", "morphology score": 0.286}
{"smiles": "O=S(=O)(F)Cc1ccccc1", "note": "[phenylmethylsulfonyl-fluoride] (10 µM)", "morphology score": 0.191}
{"smiles": "O=C(c1ccc(CN2CCOCC2)cc1)N1CCN(C2CC2)CC1", "note": "[bavisant] (10 µM)", "morphology score": -0.0555}
{"smiles": "O=c1[nH]c2ccccc2n1C1CCN(CCCC(c2ccc(F)cc2)c2ccc(F)cc2)CC1", "note": "[pimozide] (10 µM)", "morphology score": 0.48}
{"smiles": "O=c1c(-c2ccccc2)c1-c1ccccc1", "note": "[diphencyprone] (10 µM)", "morphology score": -0.0547}
{"smiles": "C=C1/C(=C\\C=C2/CCC[C@]3(C)[C@@H]([C@H](C)CCCC(C)C)CC[C@@H]23)C[C@@H](O)C[C@@H]1O", "note": "[alfacalcidol] (10 µM)", "morphology score": 0.0852}
{"smiles": "CN1CCCN=C1/C=C/c1cccs1", "note": "[pyrantel-pamoate] (10 µM)", "morphology score": 0.103}
{"smiles": "CCC(CC)C(c1ccc(Nc2nc3ccccc3s2)cc1)n1cncn1", "note": "(stereo not given) [talarozole] (10 µM)", "morphology score": 0.326}
{"smiles": "O=C(O)Cc1cccnc1C(=O)O", "note": "[homoquinolinic-acid] (10 µM)", "morphology score": 0.0575}
{"smiles": "COc1cc(NC(=O)c2ccccn2)ccc1Cl", "note": "(10 µM)", "morphology score": 0.133}
{"smiles": "O=S(=O)(N[C@H](CO)C(C(F)(F)F)C(F)(F)F)c1ccc(Cl)s1", "note": "[begacestat] (10 µM)", "morphology score": 0.00774}
{"smiles": "OC[C@H]1NCC[C@@H](O)[C@@H]1O", "note": "[fagomine] (10 µM)", "morphology score": -0.0114}
{"smiles": "Cc1ccc(S(=O)(=O)NC(=O)NN2CCCCCC2)cc1", "note": "[tolazamide] (10 µM)", "morphology score": 0.103}
